Results taken from PubChem BioAssay (NCI).
About 83,000 compounds went through this panel and 20% of them were active in at least one assay; those are over-represented in the sample as a whole.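 48-hour exposure, single concentration, 96-well plates; percent growth endpoint where 0 means no net growth. Active: below 10.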 The source made the active and inactive calls.

The compounds below were run on HL-60(TB) leukemia (assay: NCI-60 one-dose screen, 48 h (100 = growth as untreated, 0 = no growth, -100 = all killed)). Conditions: 10 µM unless noted.

| Structure (SMILES) | growth |
| --- | --- |
| Cc1ccc(-n2nc3c(c(C#N)c2=O)CC(c2ccccc2Cl)C([N+](=O)[O-])=C3O)cc1 (configuration not stated) | 96% (inactive) |
| CC(=O)OCC1OC(n2cnc3c(=S)nc(N)[nH]c32)C(OC(C)=O)C1OC(C)=O (configuration not stated) | 81.2% (inactive) |
| CCS/C(Nc1ccccc1)=C(\C#N)C(=O)Nc1ccc(OC)cc1 | -15.6% (active) |
| COC(=O)c1c(C)nc(C)c2c1C(=O)C(Br)=C(NCCN1CCOCC1)C2=O | 61.9% (inactive) |
| Cc1cc(N(CCCNc2ccnc3cc(Cl)ccc23)Cc2ccco2)nc(N2CCN(C)CC2)n1 | 38% (inactive) |
| COc1ccc2c(c1)oc1c(C)c3c(c(C)c12)C(=O)N(N)C3=O | 38.3% (inactive) |
| COc1cc(-c2cc(-c3ccc(Nc4ccnc5cc(Cl)ccc45)cc3)nc(N3CCOCC3)n2)cc(OC)c1OC | 68.2% (inactive) |
| CC1=C(C#N)C(=O)NC(C)C1 (configuration not stated) | 91% (inactive) |
| CCc1cccc(C)c1NC(=O)c1sc2nc3c(cc2c1N)CCCCC3 | -10.5% (active) |
| COc1cc(C2NC(c3ccc(Cl)cc3)C(C)/C(=N/NC(N)=S)C2C)cc(OC)c1OC (configuration not stated) | 79.9% (inactive) |
| O=C(NCc1ccc(Cn2c(=O)sn(-c3ccc(Cl)cc3)c2=O)cc1)OCc1ccc2c(Cl)cc(Cl)c(O)c2n1 | 56.3% (inactive) |
| O=C(O)CCCCNC(=O)c1ccccc1 | 101% (inactive) |
| Cn1cc(-c2nc(-c3c[nH]c4ccncc34)cs2)c2cc(F)ccc21 | -55.3% (active) |
| COc1ccc(-c2[nH][nH]c(=O)c2-c2nc3ccccc3s2)cc1 | 99.5% (inactive) |
| COc1cc(Nc2ncccc2C(=O)Nc2nc3ccc(F)cc3s2)cc(OC)c1OC | 136% (inactive) |
| Cc1cnc(SCc2ccc(Cl)cc2Cl)nc1Nc1ccc(Cl)c(Cl)c1 | 81% (inactive) |
| O=C(c1nnc(Nc2ccccc2Br)o1)c1c[nH]c2ccccc12 | 103% (inactive) |
| Cc1ccc2oc3nc(C)c(C(=O)NCc4ccccc4)cc3c(=O)c2c1 | 73.4% (inactive) |
| COc1ccc(OC)c(C(=O)Nc2cccc(-c3cc(=O)c4ccccc4o3)c2)c1 | 89.4% (inactive) |
| Cc1ccccc1/C=C/C(=O)c1cccc(OCCCCOc2cccc(C(=O)/C=C/c3ccccc3C)c2)c1 | 81.8% (inactive) |
| C/C(=N\NC(=O)c1ccccc1N)c1ccccc1O | 40.8% (inactive) |
| CSc1nc(N)c(N=Nc2ccc(S(=O)(=O)Nc3nnc(C)s3)cc2)c(=O)[nH]1 | 90.4% (inactive) |
| C=C(C)[C@@H]1CC[C@]2(C(=O)N3CCN(C)CC3)CC[C@]3(C)[C@H](CC[C@@H]4[C@@]5(C)C/C(=C/c6ccc(C(F)(F)F)cc6)C(=O)C(C)(C)[C@@H]5CC[C@]43C)[C@@H]12 | 94.1% (inactive) |
| Cc1cccc(Cc2cnc(NC(=O)CCCOc3ccc(Cl)cc3)s2)c1 | -34.2% (active) |
| CCOC(=O)/C(C#N)=C/c1cccc(C)c1 | 86.4% (inactive) |
| CCOC(=O)c1c(/N=C2\SC(=O)/C(=C\C(=O)OC)N2NC)sc2c1CCN(C(=O)OCC)C2 | 108% (inactive) |
| O=C(Nc1ccc(F)c(Cl)c1)c1n[nH]c(=O)c2ccccc12 | 86.2% (inactive) |
